# According to PubChem BioAssay (NCATS):
# Records with an inconclusive call do not appear. Entries that show only a call come without a potency. Active and inactive are the calls of the source. Calls come from the whole dose curve; as a rule, active = well fitted curve in the direction sought with a large enough effect; inconclusive = small, poorly fitted or top-dose-only effect, or another doubt; inactive = no such curve, though single readings can be large; an effect the other way counts as inactive or inconclusive.
# Legend:
# [1] = qHTS for Inhibitors of the Aldehyde Dehydrogenase Family (ALDH1A2, ALDH1A3, ALDH2, ALDH3A1) (AID 2061307); note: nearly all actives have a fitted effect of over 50% in size; for potency: test system not described further here; potency is the fitted concentration of half-maximal effect
# [2] = biological target: Retinal dehydrogenase 2 (Homo sapiens) (UniProt O94788); test: qHTS for Inhibitors of the Aldehyde Dehydrogenase Family (ALDH1A2) Confirmation screens (AID 2061314); note: nearly all actives have a fitted effect of over 65% in size; note: potency is the fitted concentration of half-maximal effect
# [3] = biological target: Retinaldehyde dehydrogenase 3 (Homo sapiens) (UniProt P47895); test: qHTS for Inhibitors of the Aldehyde Dehydrogenase Family (ALDH1A3) Primary screen (AID 2061315)
# [4] = biological target: Aldehyde dehydrogenase 1A1 (Homo sapiens) (UniProt P00352); test: qHTS for Inhibitors of the Aldehyde Dehydrogenase Family (ALDH1A1) Confirmatory screens (AID 2061316); note: nearly all actives have a fitted effect of over 65% in size; note: potency is the fitted concentration of half-maximal effect
# [5] = biological target: Retinaldehyde dehydrogenase 3 (Homo sapiens) (UniProt P47895); test: qHTS for Inhibitors of the Aldehyde Dehydrogenase Family (ALDH1A3) Confirmatory screens (AID 2061311); note: nearly all actives have a fitted effect of over 60% in size; note: potency is the fitted concentration of half-maximal effect
# [6] = biological target: Aldehyde dehydrogenase, mitochondrial (Homo sapiens) (UniProt P05091); test: qHTS for Inhibitors of the Aldehyde Dehydrogenase Family (ALDH2) Primary screen (AID 2061308); note: nearly all actives have a fitted effect of over 55% in size
smiles,measurement,setting,value
Cc1ccc(NS(=O)(=O)c2cc3c(cc2-c2ccco2)NC(=O)CO3)cc1C,Potency,[1],inactive
same,Potency,[2],inactive
same,Potency,[3],inactive
same,Potency,[4],11.3 µM (active)
Cc1cccc(NC(=O)N2CC(Oc3ccc(-c4nc(C)no4)cc3)C2)c1,Potency,[1],3.24 µM (active)
same,Potency,[2],inactive
same,Potency,[4],inactive
Cc1cc(N(C)S(=O)(=O)c2ccc(NC(=O)Cc3ccc(Cl)c(Cl)c3)cc2)no1,Potency,[1],25.2 µM (active)
same,Potency,[2],inactive
same,Potency,[4],12.7 µM (active)
O=C(NCCc1nc2ccccc2n1CCCc1ccccc1)C1CCCCC1,Potency,[1],inactive
same,Potency,[2],inactive
same,Potency,[3],inactive
CC(=O)Nc1sc2c(c1-c1ccc(N3CCN(C)CC3)cc1)CCNC2,Potency,[1],inactive
same,Potency,[5],inactive
same,Potency,[4],inactive
CC(=O)Nc1sc2c(c1-c1ccc(N(C)C)cc1)CCNC2,Potency,[1],14.2 µM (active)
same,Potency,[5],3.57 µM (active)
same,Potency,[4],11.3 µM (active)
CCOC(=O)c1ccc(-c2ccc3ncnc(NCc4ccc(C)o4)c3c2)o1,Potency,[1],inactive
same,Potency,[2],12.7 µM (active)
same,Potency,[3],inactive
COc1ccc(C2Nc3ccc(Cl)cc3C(=O)N2Cc2ccccc2)cc1COc1ccc(NC(C)=O)cc1 (stereo not given),Potency,[1],3.57 µM (active)
same,Potency,[2],11.3 µM (active)
same,Potency,[3],inactive
same,Potency,[4],22.5 µM (active)
O=C(N/N=C/c1ccc(Sc2ccccn2)o1)c1ccccc1,Potency,[1],5.65 µM (active)
same,Potency,[2],inactive
CCn1cnc2c(Nc3ccc(CC(=O)N=C(N)N)cc3)nc(C#N)nc21,Potency,[1],inactive
same,Potency,[5],inactive
same,Potency,[3],inactive
same,Potency,[4],inactive
C#CCOc1ccc(-c2no[n+]([O-])c2C#N)cc1,Potency,[1],11.3 µM (active)
same,Potency,[2],7.98 µM (active)
same,Potency,[3],inactive
O=C(Nc1cccc(Cc2ccccc2)c1)c1ccc(-c2cccc([N+](=O)[O-])c2)o1,Potency,[1],25.2 µM (active)
same,Potency,[2],12.7 µM (active)
same,Potency,[3],inactive
CN(C)CCCNc1cc(O)c2ncccc2c1,Potency,[1],inactive
same,Potency,[5],1.42 µM (active)
same,Potency,[4],4 µM (active)
CC(=O)Nc1sc2c(c1-c1ccco1)CCNC2,Potency,[1],inactive
same,Potency,[2],17.9 µM (active)
same,Potency,[3],inactive
same,Potency,[4],25.2 µM (active)
CNc1sc(-c2cccc3ccccc23)nc1C#N,Potency,[1],inactive
same,Potency,[2],11.3 µM (active)
same,Potency,[3],inactive
same,Potency,[4],5.04 µM (active)
Cc1cc(NC(=O)Nc2nnc(-c3ccncc3)s2)ccc1Br,Potency,[1],11.3 µM (active)
same,Potency,[5],inactive
same,Potency,[3],inactive
same,Potency,[4],12.7 µM (active)
CN(Cc1ccc(-c2ccc(C#N)cc2)o1)c1ccc(N2CCN(C(=O)OC(C)(C)C)CC2)cc1,Potency,[1],1.79 µM (active)
same,Potency,[5],11.3 µM (active)
same,Potency,[4],11.3 µM (active)
COc1ccc(C2=NS(=O)(=O)N(C)C(C(=O)Nc3ccc(OC(F)(F)F)cc3)=C2)cc1,Potency,[1],7.94 µM (active)
same,Potency,[2],inactive
O=C(NCc1ccccc1)c1csc(N2CCN(c3ccc(Cl)cc3)CC2)n1,Potency,[1],2.82 µM (active)
same,Potency,[2],inactive
C[C@@H](CO)Nc1cc2c(cc1[S+](=O)([O-])Nc1ccc(Cl)c(Cl)c1)CCC(=O)N2,Potency,[1],inactive
same,Potency,[5],inactive
same,Potency,[3],inactive
same,Potency,[4],inactive
COc1ccc(C2c3c(N)nc(CCc4ccccc4)nc3Oc3ccc4ccccc4c32)cc1OC (stereo not given),Potency,[1],inactive
same,Potency,[3],inactive
CC(=O)c1ccc(NC(=O)c2cc(S(=O)(=O)N3CCOCC3)ccc2C)cc1,Potency,[1],inactive
same,Potency,[2],inactive
Cc1ccnc(NC(=S)N2CCNCC2)c1,Potency,[1],inactive
same,Potency,[2],inactive
Cc1ccc(NC(=O)CSc2nc3ccccc3nc2N2CCOCC2)cc1,Potency,[1],25.1 µM (active)
same,Potency,[2],2.29 µM (active)
CCc1ccc(-n2c(=O)c3cccnc3n2CC(=O)N(CC)c2cccc(C)c2)cc1,Potency,[1],inactive
same,Potency,[5],28.2 µM (active)
same,Potency,[4],11.5 µM (active)
CCOC(=O)Cn1c(=O)oc2cc(S(=O)(=O)N3CCN(c4ccc(Cl)cc4)CC3)ccc21,Potency,[1],inactive
same,Potency,[5],inactive
same,Potency,[4],inactive
O=C(CSc1nc2ncccc2o1)Nc1ccc(Cl)cc1F,Potency,[1],inactive
same,Potency,[5],10 µM (active)
same,Potency,[4],inactive
O=C(Nc1cccc(Br)c1)c1cc(-c2ccc3c(c2)OCCO3)on1,Potency,[1],inactive
same,Potency,[2],inactive
same,Potency,[4],inactive
CC(C)(O)c1ccccc1CC[C@H](SCC1(CC(=O)O)CC1)c1cccc(/C=C/c2ccc3ccc(Cl)cc3n2)c1,Potency,[1],10.1 µM (active)
same,Potency,[2],inactive
same,Potency,[3],inactive
same,Potency,[4],22.5 µM (active)
CC(=O)C1CCC2(C)C3=C(CCC12C)C1(C)CCC(=O)C(C)(C)C1CC3 (stereo not given),Potency,[1],inactive
same,Potency,[3],inactive
O=C(NCC(=O)N1CCC(c2ccccc2)CC1)c1cccc(-c2ccc(C(F)(F)F)cc2)c1,Potency,[1],inactive
same,Potency,[5],inactive
same,Potency,[4],inactive
CCc1ccc(-c2nn3c(C)nnc3s2)cc1NC(=O)c1ccc(-c2cccc(Cl)c2)o1,Potency,[1],25.1 µM (active)
same,Potency,[2],12.7 µM (active)
same,Potency,[3],inactive
same,Potency,[4],5.04 µM (active)
Cc1ccnc(NC(=S)N2CCN(c3ccc(Cl)cc3Cl)CC2)c1,Potency,[1],inactive
same,Potency,[2],11.3 µM (active)
same,Potency,[4],7.98 µM (active)
Cc1nnc2ccc(N3CCC(NC(=O)c4cccc(C(F)(F)F)c4)CC3)nn12,Potency,[1],inactive
same,Potency,[5],inactive
same,Potency,[4],inactive
Cc1ccc(OCCn2c(CCNC(=O)c3ccccc3N)nc3ccccc32)cc1,Potency,[1],1.13 µM (active)
same,Potency,[2],12.7 µM (active)
same,Potency,[3],inactive
same,Potency,[4],7.12 µM (active)
COC(=O)c1ccnc(NCc2ccc(O)c3ncccc23)c1,Potency,[1],11.3 µM (active)
same,Potency,[5],7.12 µM (active)
same,Potency,[4],11.3 µM (active)
O=C(NCc1ccc2c(c1)OCO2)c1csc(N2CCN(c3ccc(F)cc3)CC2)n1,Potency,[1],0.708 µM (active)
same,Potency,[2],inactive
same,Potency,[4],4.47 µM (active)
CCc1nnc2sc(-c3ccc(C)c(NC(=O)c4ccc(-c5cccc(Cl)c5)o4)c3)nn12,Potency,[1],12.6 µM (active)
same,Potency,[2],3.18 µM (active)
C[C@@H](O)c1ccc(-c2ccc3ncnc(NCc4cccs4)c3c2)o1,Potency,[1],inactive
same,Potency,[3],inactive
COc1ccc(NC(=O)c2cccnc2)cc1S(=O)(=O)Nc1ccc(Br)cc1,Potency,[1],inactive
same,Potency,[3],inactive
CN(C)c1ccc(-c2nc3ccccc3s2)cc1,Potency,[6],inactive
Cc1cc(NCc2ccc(-c3cccnc3)cc2)nc(-c2ccccc2C(C)C)n1,Potency,[6],inactive
Cc1cccc2c1NC(=O)/C2=C/c1cc(Cl)c(O)c(Cl)c1,Potency,[1],4 µM (active)
same,Potency,[3],inactive
Cc1ccnc(NC(=S)N2CCc3cccc(C(F)(F)F)c3C2)c1,Potency,[6],inactive
CN(C)c1cnc2c(O)ccc([S+](=O)([O-])Nc3ccccc3F)c2c1,Potency,[6],inactive
Cc1ccnc(NC(=S)N2CCN(c3cccc(C(F)(F)F)n3)CC2)c1,Potency,[6],inactive
Cc1ccc(S(=O)(=O)Nc2cccc3cccnc23)c([N+](=O)[O-])c1,Potency,[6],inactive
CC(C)(C)c1ccc(-c2nnc(NC(=O)Nc3ccc4ccccc4c3)s2)cc1,Potency,[1],10.1 µM (active)
same,Potency,[3],inactive
same,Potency,[4],11.3 µM (active)
COc1ccc(/C=C(\C)C2Nc3cccc4cccc(c34)N2)cc1,Potency,[6],inactive
O=C(O)c1cccc(-c2noc(-c3ccccc3C(F)(F)F)n2)c1,Potency,[6],inactive
O=C(O)c1cccc(-c2noc(-c3ccc(Cl)cc3)n2)c1,Potency,[6],inactive
CCOc1ccc(CCNC(C)=O)cc1OCC,Potency,[6],inactive
CC(C)(C)NS(=O)(=O)c1cccc(Nc2nn3c(=O)c4ccccc4nc3s2)c1,Potency,[1],22.5 µM (active)
same,Potency,[3],inactive
same,Potency,[4],11.3 µM (active)
Fc1ccccc1-c1nc(-c2ccccc2)no1,Potency,[6],inactive
CN1CCN(c2ccc(-c3cc(O)c4ncccc4c3)cc2)CC1,Potency,[6],inactive
Cc1ccc(C)n1-c1cccc(C(=O)O)c1,Potency,[1],5.65 µM (active)
same,Potency,[3],inactive
COc1ccnc(NC(=S)N2CCN(c3cccc(Cl)c3Cl)CC2)c1,Potency,[1],10 µM (active)
same,Potency,[4],4 µM (active)
CC(=O)Nc1sc2c(c1-c1ccc(C#N)cc1)CCNC2,Potency,[1],inactive
same,Potency,[3],inactive
same,Potency,[4],inactive
CN1CCN(c2ccc(Nc3c4ccccc4nc4ccccc34)cc2)CC1,Potency,[6],inactive
N#Cc1ccc(-c2nc3ccccc3s2)cc1,Potency,[6],inactive
Cc1ccc(C2Nc3cccc4cccc(c34)N2)cc1,Potency,[6],inactive
Cc1cc(C)nc(NC(=S)N2CCN(c3ccc(F)c(Cl)c3)CC2)c1,Potency,[1],7.08 µM (active)
same,Potency,[3],inactive
same,Potency,[4],6.34 µM (active)
Cc1ccc(CN(C)c2ncnc3ccc(-c4ccc5c(c4)OCO5)cc23)o1,Potency,[1],15.8 µM (active)
same,Potency,[3],inactive
same,Potency,[4],8.96 µM (active)
COc1ccc(C(O[C@@H]2O[C@H](CO)[C@@H](O)[C@H](O)[C@H]2O)C(CO)Oc2ccc(/C=C/CO)cc2OC)cc1O (stereo not given in full),Potency,[6],inactive
CC(O)c1ccc(-c2ccc3ncnc(NCc4nccs4)c3c2)o1 (stereo not given),Potency,[1],inactive
same,Potency,[3],inactive
same,Potency,[4],10.1 µM (active)
COc1ccnc(NC(=S)N2CCN(c3ccc(Cl)cc3Cl)CC2)c1,Potency,[1],11.2 µM (active)
same,Potency,[4],5.65 µM (active)
CC(CN1c2ccccc2Sc2ccc(S(=O)(=O)N(C)C)cc21)N(C)C (stereo not given),Potency,[6],inactive
O=C(NCCc1ccc(O)c(O)c1)c1cc2sccc2n1Cc1ccccc1,Potency,[6],inactive
O=[N+]([O-])c1ccc(S(=O)(=O)Nc2cnc3ccccc3c2)cc1,Potency,[1],inactive
same,Potency,[3],inactive
same,Potency,[4],inactive
CN(C(=O)OC(C)(C)C)c1ccc(-c2nc3ccccc3s2)cc1,Potency,[6],inactive
COc1ccc(OC)c(NC(=O)c2ccccc2OC(C)=O)c1,Potency,[6],inactive
Nc1ccccc1C(=O)NCc1ccco1,Potency,[1],inactive
same,Potency,[3],inactive
Cc1cnc(-c2ccccc2C(F)(F)F)nc1NCc1ccc(-c2cccnc2)cc1,Potency,[6],inactive
O=C(O)c1ccc(Cc2c(-c3cccc(-c4ccccc4)c3)[nH]n(-c3nc(C(=O)O)cs3)c2=O)cc1,Potency,[6],inactive
COc1ccc(O)c(-c2nc3ccccc3c(=O)n2Cc2ccccc2)c1,Potency,[6],inactive
N#Cc1ccc(S(=O)(=O)Nc2cnccc2C(=O)Nc2nc(-c3ccccc3)cs2)cc1,Potency,[6],inactive
O=C1c2ccccc2C(=O)N1c1cccc(=O)[nH]1,Potency,[1],inactive
same,Potency,[3],inactive
same,Potency,[4],inactive
O=C1Cc2cc(S(=O)(=O)N3CCN(c4ccc([N+](=O)[O-])cc4)CC3)ccc2N1,Potency,[1],inactive
same,Potency,[3],inactive
c1ccc2[nH]c(-c3ccc(NCc4ccc5c(c4)OCCO5)cc3)nc2c1,Potency,[6],inactive
